# ± gives the standard deviation. Whole data set: some 5,500 sequences, median “pre-steady-state target cleavage rate” near 0.1, cut for the highest 2% near 0.64. What follows is part of a selection rich in the highest values, with near analogues and random picks from the rest.
# Tested on: MIWI (PIWIL1) piRISC loaded with piRNA #2 (30 nt)
# Experiment: pre-steady-state target cleavage rate (min^-1); MIWI and MILI are mouse PIWI proteins and EfPiwi is from a freshwater sponge; tags in brackets are library labels; higher = faster piRNA-guided slicing of the target
# Conditions: guide: piRNA #2 5'p-UUAGGUAACCCAGUAGAUCCAGAGGAAUUC; auxiliary factor: 500 nM mouse GTSF1
# Procedure: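 Cleave-'n-Seq: a library of target RNAs (target site embedded in constant flanks, ACAGCATTCCGCGTTAGTGATATCCG... 5' flank; DNA-blocked outside the site) at 0.1 nM was incubated with 1 nM active mouse MILI or MIWI piRISC (synthetic 5'-monophosphorylated piRNA guide) with or without 500 nM mouse GTSF1 at 33 °C for 1 min to 16 h. Uncleaved targets were sequenced and normalised to non-target controls, and the pooled three trials were fitted to a burst-and-steady-state model to give the pre-steady-state cleavage rate (min^-1; k3 is constrained to at most 1e-4). Sequence is the target site only; target names encode pairing extent (gX:gY) and contiguous / 1-mismatch / 2-mismatch / bulge geometry. Fits with R² ≤ 0 are excluded.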
row,Sequence,pre-steady-state target cleavage rate
1,CUAUUCCUCUGGCUCUACUGGGUUACCUAA,0.612 ± 0.042
2,CAAUUCCUCUGGAAGUACUGGGUUACCUAA,0.651 ± 0.044
3,GAAUUCCUGUGGAUCUACUGGGUUACGUAA,0.637 ± 0.063
4,CUUAUCCUCUGGAUCUACUGGGUUAUCCUAA,0.413 ± 0.057
5,CUUAAGCUGUGGAUCUACUGGGUUUCCUAA,0.0403 ± 0.019
6,CUUUUCCUCUGCAUCUACUGCGUUACCUAA,0.49 ± 0.037
7,CAAUUCCUCUCGAUCUACAGGGUUACCUAA,0.546 ± 0.038
8,CUUAAGGACGGGAUCUACUGGGUUACCUAA,0.0681 ± 0.038
9,CUUAACCACUGGAACUACUGGGUUACCUAA,0.292 ± 0.025
10,CUUAUCCUGUGGAUCUACUGGGUUACCUAA,0.443 ± 0.056
11,CAAUUCCUUGGAUCUACUGGGUUACCUAA,0.45 ± 0.061
12,CUUAUCCUCUCGAUGUACUGGGUUACCUAA,0.498 ± 0.03
13,CUAUUCCUCUCCUUCUACUGGGUUACCUAA,0.569 ± 0.049
14,CUUUUCCUCUGGAUCUACUGGGAUUCCUAA,0.087 ± 0.033
15,CUUAACCUCUCGAUCUUCUGGGUUACCUAA,0.47 ± 0.044
16,CAUUUCCACUGGAUCUACUGGGUUACCUAA,0.478 ± 0.058
17,CUUAUCCUCUGGAUCUACUGUGUUACCUAA,0.722 ± 0.074
18,CUAAUCCUCAGGAUCUACUGGGUUACCUAA,0.55 ± 0.055
19,CUAAUCCUCUGGAUCUACUGGGUUACCUAA,0.412 ± 0.061
20,CUUUUCCUCUCGAUGUACUGGGUUACCUAA,0.592 ± 0.043
21,CUUAAGGACUGGAUCUACAGCGUUACCUAA,0.00714 ± 0.0051
22,CUAUUCCUCUAGAUCUACUGGGUUACCUAA,0.67 ± 0.042
23,CUAUUCCUCUGCAUCUACUGCGUUACCUAA,0.654 ± 0.047
24,CUUAAGCUCUGGAACUACUCGGUUACCUAA,0.0422 ± 0.011
25,GAAUUCCUCUCGAUCUACUGGGUUACGUAA,0.581 ± 0.067

row,Sequence,pre-steady-state target cleavage rate
1,CUAUUCCUCAGGAUCUACUGGGUUACGUAA,0.499 ± 0.073
2,CUUAACCUCUCGAUCUACUGGGUUACCUUA,0.373 ± 0.034
3,CAUUUCCUCUGGAUCUACUGGGUUACGUAA,0.622 ± 0.062
4,CUUUUCCUCUGGAUCUACUGGUGUUACCUAA,0.00402 ± 0.0035
5,GAAUUCCUCUGGAUUUACUGGGUUACCUAA,0.425 ± 0.073
6,CUUUUCCUCUGGAUCUACUGGGUUACCAAA,0.477 ± 0.052
7,CUAUUCCUCUGGAUUUACUGGGUUACCUAA,0.529 ± 0.048
8,CUAUUCCUCUGGAUCUACUGGGUUACGUAA,0.63 ± 0.047
9,CAAUUCCUCUGGAUCUACUGGGUUUCCUUA,0.281 ± 0.067
10,CUUAAGGAGAGGAUCUACUGGGUUACCUCA,0.012 ± 0.0055
11,CUUAAGGUCUUGGAUCUACUGGGUUACCUAA,0.291 ± 0.03
12,CAAAUCCUCAGGAUCUACUGGGUUACCUAA,0.754 ± 0.059
13,CUUAAGGAGUGGAACUACUGGGUUACCUAA,0.0357 ± 0.024
14,CUAUUCCUCUCGAUCUACUGGGUUACCAAA,0.711 ± 0.047
15,GAAUUCCUCUCGUUCUACUGGGUUACCUAA,0.793 ± 0.058
16,CAAUUCCUCAGGAUCUACUGGGUUACCUUA,0.604 ± 0.075
17,CUUUUCCUCUGGAUCUACUGCGUUAGCUAA,0.142 ± 0.048
18,CUAUUCCACUGGAUCUACUGGGUUUCCUAA,0.448 ± 0.066
19,CAUUUCCUCUGGUUCUACUGGGUUACCUAA,0.772 ± 0.046
20,GAAUUCCUCUGGAUCUACUGGGUUAACUAA,0.674 ± 0.059
21,CAAUUCCUCUCGAUCUACUGGGUAACCUAA,0.476 ± 0.058
22,GAAUUCCUCUGGUUCUACUGGGUAACCUAA,0.288 ± 0.063
23,CUAUUCCUCUGGAUCUUCUGGGUUACCUAA,0.412 ± 0.054
24,CAAUUCCUCUUGAUCUACUGGGUUACCUAA,0.866 ± 0.044
